FMDV antiviral = antivirals against foot and mouth disease virus | Potency, µM (series often up to 57.9 µM), for the others: at the top dose activity change, negative = inhibition, most hits filed as inhibitors | AID 1159524 | FMDV antiviral cell-based qHTS | 410,000 tested, 1.2% active; calls by dose curve; tested in HEK293T cells; further: read-out not given here; potency means the concentration at half of the fitted maximal effect; nearly all actives have a fitted effect of over 45% in size
HCMV inh = blocks human cytomegalovirus replication | HFF cells, HCMV-luciferase reporter, 72 h; hits give low values | activity change, negative = inhibition, % at 57.5 µM | 410,000 tested, 4.5% active; in the data active means activity change below about -60%; inconclusive means no clear call, values can overlap the other calls; inactive means above about -39%
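Human foreskin fibroblasts infected with luciferase-reporter HCMV at MOI 1 PFU/cell, compounds at two doses. Luciferase measured 72 h post infection; normalized to buffer-only basal and Salinomycin (10uM) controls.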
Vaccinia mCherry = vaccinia inhibition (mCherry reporter). Vaccinia virus mCherry reporter infection, fluorescence. 310,000 tested, 0.63% active. Potency, µM (series often up to 36.5 µM), inactives show at the highest dose activity change, negative = inhibition, most hits filed as inhibitors. AID 720579; calls by dose curve; tested in A549 cells; further: potency means the concentration at half of the fitted maximal effect; nearly all actives have a fitted effect of over 35% in size
Vaccinia Venus = inhibitors of vaccinia virus (Venus reporter); Vaccinia virus Venus reporter expression, fluorescence; Potency, µM (highest dose often 36.5 µM), inactives show top-dose activity change, negative = inhibition, hits mostly inhibitors; 330,000 tested, 0.46% active; calls by dose curve; tested in A549 cells; further: potency means the concentration at half of the fitted maximal effect; nearly all actives have a fitted effect of over 30% in size
Lassa entry inh = Lassa virus entry inhibition. Lassa virus pseudotype entry inhibition, cell reporter. Potency, µM (top dose mostly 37.9 µM), without a hit: at the highest dose activity change, negative = inhibition, most hits filed as inhibitors. 300,000 tested, 1.2% active. AID 540256; calls by dose curve; tested in HEK293 cells; further: potency means the concentration at half of the fitted maximal effect; nearly all actives have a fitted effect of over 50% in size
Marburg entry inh = blocks Marburg virus binding to or entry into cells | 300,000 tested, 1.8% active | AID 540276 | Marburg virus pseudotyped entry inhibition, cell reporter | Potency, µM (doses to about 37.8 µM), inactives show at the top dose activity change, negative = inhibition, most hits filed as inhibitors; calls by dose curve; tested in HEK293 cells; further: potency means the concentration at half of the fitted maximal effect
* hit, by the source's call; i = inactive; u = inconclusive; x = no result given; ! = repeats disagree; [ ] = dose if it differs, or a comment. A selection: hits, their analogues and other compounds. The true share with any hit is near 6.5%. On the % scale 0 is the no-effect control and ±100 the full control effect.

SMILES	FMDV antiviral	HCMV inh	Vaccinia mCherry	Vaccinia Venus	Lassa entry inh	Marburg entry inh
CCC(C)NC(=O)CSc1nc2cc(S(=O)(=O)N3CCOCC3)ccc2n1CC (centres undefined)	-8%	34	-16%	-15%	-2%	3%
NS(=O)(=O)c1ccc(NC(=O)c2c(Cl)cccc2Cl)cc1	-12%	-14	-7%	-3%	0%	-4%[46.1 µM]
C#CCN(Cc1nc(N2CCOCC2)c2ccc(Cl)cc2n1)Cc1ccco1	-7%	x	-8%	6%	x	x
COc1ccc(C)cc1NC(=O)CSc1ccc(-c2ccccn2)nn1	u	-93*	16µM*	u	u	u
Cc1nc(CC(=O)NCC2Cc3cc(F)cc(-c4ccc(F)c(C)c4)c3O2)cs1 (centres undefined)	-5%	x	-10%	-4%	x	x
CCC(=O)N[C@@H]1c2ccccc2C2(CCN(Cc3ccccn3)CC2)[C@H]1OC	-15%	x	i	-9%	x	x
Cc1ccc(NC(=S)NC(C)CCc2ccccc2)cc1C (centres undefined)	-7%	-71*	u	-18%	-9%	-21%
COc1ccc(NC(=O)CCOc2cc(C)ccc2C)cc1S(=O)(=O)N1CCCCC1	u	-62*	u	u	u	u
COCCCNCCCCOc1ccc(Br)cc1C	-22%	-5	-29%	-21%	u	13µM*
COc1ccc2c3c([nH]c2c1)[C@@H](CO)N(C(=O)C1CCOCC1)CC31CCN(Cc2nccs2)CC1	x	-5	x	x	x	x
O=C(Nc1ccc(-c2nc3ccccc3o2)c(O)c1)c1cc(-n2cnnc2)ccc1Cl	13µM*	-95*	x	x	3%	u
CCCN1CCC(NC(=O)Nc2cc(Cl)ccc2OC)CC1	-12%	9	x	x	x	x
COc1cc2c(NC3CCN(C)CC3)nc(N3CCCN(C)CC3)nc2cc1OCCOCCN(C)C	x	x	-23%	-20%	x	x
COC(=O)C(C)Sc1ncnc2c1nnn2-c1ccc(F)cc1 (centres undefined)	-4%	12	x	-8%	10%	-12%
Cc1ccc(S(=O)(=O)CCC(=O)Nc2ccc(Br)cc2)cc1	-13%	-25	i	-17%	-9%[46.1 µM]	5%[46.1 µM]
CC(C)CC(=O)/C(=C/c1ccc(N(C)C)cc1)n1cncn1	-1%	-60*	-1%	-16%	-4%[46.1 µM]	-1%[46.1 µM]
O=C(COc1ccccc1Cl)NCC1(N2CCOCC2)CCCCC1	-23%	-100*	-24%	-21%	12%[46.1 µM]	-24%[46.1 µM]
Cc1cccc(OCc2n(CC(=O)OC3CC(C)CCC3C(C)C)c3ccccc3[n+]2C)c1 (centres undefined)	u	x	u	-30%	u	2.5µM*
CCN(CCC(=O)O)c1ccccc1	-5%	11	i	-23%	-14%	15%
CC(=O)c1ccc(N2CCN(C(=S)Nc3ccc(Oc4ccccc4)cc3)CC2)cc1	0%	-63*	u	-24%	u	u
FC(F)Oc1ccc(NC(=S)NNc2ccnc3cc(Cl)ccc23)cc1	u	-88*	-11%	-11%	u	11µM*
C#CCN(C[C@@H]1[C@@H](OC(=O)NCc2ccco2)[C@@H](OC(=O)NCc2ccco2)Cn2c(=O)n(CCCCCC)c(=O)n21)S(=O)(=O)c1ccc(C)cc1	28µM*	-74*	-19%	-25%	x	x
Cc1ccc(NC(=O)CSc2n[nH]c(-c3ccccn3)n2)cc1	0%	-12	10µM*	u	u	4.5µM*
CCOc1ccc(N=C(NN)c2ccc3ccccc3n2)cc1	8.9µM*	-69*	-13%	-16%	u	u
CCOC(=O)C1=C(C)OC(N)=C(C#N)[C@H]1c1cc2ccccc2nc1N1CCCCC1	x	x	x	x	x	1%
Cc1ccc(-c2csc3ncnc(N4CCN(C(=O)c5ccccc5)CC4)c23)cc1	25µM*	-70*	-5%[1.46 µM]	u	u	u
CCN1C(=S)NC(c2ccccc2)C(C(=O)OC)=C1C (centres undefined)	x	x	x	x	x	-2%[14.2 µM]
Cc1oc(-c2ccc(Cl)cc2)nc1CS(=O)CC(=O)NCCCN(C)C1CCCCC1 (centres undefined)	u	-70*	x	x	10%	u
Cc1ccc(CNc2nc(CN3CCSCC3)nc3ccccc23)o1	39%	x	-18%	-8%	x	x
